Source: PubChem BioAssay (several laboratories)
This is a sample that favours compounds with a hit; in the whole collection about 22% have one here.
Measles CPE – protection of cells from measles virus; Measles virus-infected cells, CPE protection, absorbance; protection (pct of control), % at 4 µM; actives 1.5% (n = 140,000); in the data active = protection mostly above about 24%, no sharp cut-off; inactive = mostly below about 26%
CYP2C19 inh – blocks human cytochrome P450 2C19. P33261. CYP2C19 Supersomes, luciferin-H EGE luminescence, 30 min. inhibition, % at 5 µM. actives 21% (n = 96,000);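 active = CYP2C19 inhibition above a set limit at 5 µM in the primary screen, cut at about 50% in these data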
Target sequence (P33261 whole entry, looked up): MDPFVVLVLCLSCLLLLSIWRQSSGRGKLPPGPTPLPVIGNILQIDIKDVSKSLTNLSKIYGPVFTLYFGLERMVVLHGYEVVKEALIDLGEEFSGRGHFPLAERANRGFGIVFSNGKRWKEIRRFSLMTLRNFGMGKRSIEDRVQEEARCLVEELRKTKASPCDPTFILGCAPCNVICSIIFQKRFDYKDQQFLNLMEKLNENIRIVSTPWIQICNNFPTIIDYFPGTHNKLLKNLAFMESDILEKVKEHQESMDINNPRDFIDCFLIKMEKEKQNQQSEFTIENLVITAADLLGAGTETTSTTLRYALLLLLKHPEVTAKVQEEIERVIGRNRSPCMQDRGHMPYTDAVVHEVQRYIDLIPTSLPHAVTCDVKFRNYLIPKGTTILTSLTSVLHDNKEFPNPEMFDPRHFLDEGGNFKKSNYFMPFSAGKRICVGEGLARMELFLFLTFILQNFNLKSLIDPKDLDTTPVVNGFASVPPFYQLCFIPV
CYP2C9 inh – blocks human cytochrome P450 2C9. P11712. AID 777. inhibition, % at 5 µM. CYP2C9 Supersomes, luciferin-H conversion, luminescence. actives 20% (n = 96,000);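 active = blocking of liver enzyme CYP2C9 beyond about 50% at 5 µM, limit read from the data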
CYP2C9 act – CYP2C9 (human) activation | AID 1024 | actives 1.4% (n = 96,000) | activation factor at 5 µM | recombinant CYP2C9, luciferin-H conversion, luminescence; active compounds read high; factor 1 = untreated enzyme, 0 = blocked;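 active = activation factor of 2 or more for CYP2C9 at a 5 µM dose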
CYP2C19 act – increases human CYP2C19 enzyme activity | P33261 | recombinant CYP2C19, luciferin-H EGE luminescence; active compounds read high; 0 = fully inhibited enzyme, 1 = untreated enzyme | activation factor at 5 µM | 96,000 tested, under 10 active | AID 1025;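 active = activation factor of at least 2 at 5 µM in the primary screen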
Of the large screens only hits and unclear results are named; the others gave an inactive call.

CCC1=NN(C(=O)C(=O)Nc2ccccc2OC)C(O)(C(F)(F)F)C1 (stereo not drawn)	CYP2C9 inh 61.9
Cc1ccccc1NC(=O)c1cc(S(=O)(=O)N2CCCCC2)cs1	CYP2C9 inh 51
O=C(CCCSc1nnnn1-c1cccc2ccccc12)c1ccc(F)cc1	CYP2C9 act 2.4
CCOc1ccc(NC(=O)CN2C(=O)COc3ccc(Cl)cc32)cc1	none
COC(=O)c1[nH]c2cccc(OC)c2c1NC(=O)CCN1CCC(C(N)=O)CC1	none
COc1ccc(OC)c(C2C=C(C34CC5CC(CC(C5)C3)C4)NC(=S)N2)c1 (stereo not drawn)	Measles CPE 34.5 (no result: CYP2C19 inh, CYP2C9 inh, CYP2C9 act, CYP2C19 act)
CC1CCN(C(=O)CSc2nc3ccccc3s2)CC1	CYP2C19 inh 57, CYP2C9 inh 63
Cc1c(C(=O)NCCN2CCOCC2)oc2ccc(S(=O)(=O)N3CCCCCC3)cc12	none
CCOCCOC(=O)C1=C(C)N(C)C(=O)NC1c1ccccc1Cl (stereo not drawn)	CYP2C19 inh 54
COc1cc(C(=O)OCC(=O)c2cc(C)n(C)c2C)cc(NC(=O)c2ccco2)c1OC	Measles CPE 53
Cc1ccc(Oc2ncccc2/C=N/OCc2ccc(Cl)cc2Cl)cc1	none
CCOC(=O)C(=CNc1ccccc1C)C(=O)OCC	none
COc1cc(C=Nc2ccccc2C(=O)Nc2ccccc2)cc(OC)c1OC	none (no result: CYP2C19 inh, CYP2C9 inh, CYP2C9 act, CYP2C19 act)
CCN(CC)CCn1c(NC(=O)c2ccc(Cl)cc2)nc2ccccc21	none
CCCNC(=O)c1ccc(Cn2c(=S)[nH]c3c([nH]c4ccc(OC)cc43)c2=O)cc1	none (no result: CYP2C19 inh, CYP2C9 inh, CYP2C9 act, CYP2C19 act)
O=C(NCc1ccco1)c1cc(-c2cccs2)nc2ccccc12	Measles CPE 59 (no result: CYP2C19 inh, CYP2C9 inh, CYP2C9 act, CYP2C19 act)
CCOC(=O)c1[nH]c2ccccc2c1NC(=O)c1ccc(S(=O)(=O)N2CCCC2)cc1	Measles CPE 21 (no result: CYP2C19 inh, CYP2C9 inh, CYP2C9 act, CYP2C19 act)
CC(C)Cn1c(SC(C)C(=O)Nc2ccc3c(c2)OCCO3)nc2ccccc2c1=O (stereo not drawn)	CYP2C19 inh 82.8, CYP2C9 inh 93.2
COc1ccc(NC(=O)c2ccc3ccccc3n2)cc1S(=O)(=O)Nc1ccccc1Cl	none (no result: CYP2C19 inh, CYP2C9 inh, CYP2C9 act, CYP2C19 act)
O=C(Nc1nnc(-c2cccs2)o1)c1cccc(C(F)(F)F)c1	CYP2C9 inh 59
Cc1ccc2oc(C(=O)NCc3ccc4c(c3)OCO4)c(C)c2c1	none
c1ccc(NC2=Nc3ccccc3CC2)cc1	CYP2C19 inh 68
Clc1cccc(-c2nn3c(-c4cccc(Cl)c4)nnc3s2)c1	none (no result: Measles CPE)
Cc1ccc(S(=O)(=O)N(C)c2ccc(OCC(=O)OCc3c(C)noc3C)cc2)cc1	CYP2C19 inh 79, CYP2C9 inh 75
CC(CNC(=O)C(C)(C)C)NC(=O)C(C)(C)C (stereo not drawn)	none (no result: CYP2C19 inh, CYP2C9 inh, CYP2C9 act, CYP2C19 act)
CC1CC(=O)NN=C1c1ccc(N(C)C)c([N+](=O)[O-])c1 (stereo not drawn)	none
COc1ccc(C(=O)N2CCCC2)cc1S(=O)(=O)N1CCOCC1	none
O=C1CC(c2ccc(Cl)c([N+](=O)[O-])c2)c2ccc3ccccc3c2N1 (stereo not drawn)	none (no result: CYP2C19 inh, CYP2C9 inh, CYP2C9 act, CYP2C19 act)
COC(/C=C/Nc1ccc(C)c(C)c1)=C(C#N)C#N	none
Cc1nc(NCC2CCCO2)c2nnn(Cc3ccccc3)c2n1 (stereo not drawn)	none
Cc1ccc(SCCC(=O)NCc2ccco2)cc1	CYP2C9 inh 69
C=CCN(CC=C)S(=O)(=O)c1ccc(NC(=S)NC(=O)Cc2ccc(OC)cc2)cc1	CYP2C9 inh 72
CCc1c(C)nc2ncnn2c1Nc1ccc(C)c(C)c1	none (no result: CYP2C19 inh, CYP2C9 inh, CYP2C9 act, CYP2C19 act)
O=C(NCc1cccs1)C1CCCN(S(=O)(=O)c2cccc3cccnc23)C1 (stereo not drawn)	CYP2C9 act 4.2
CCOC(=O)Nc1ccc2c(c1)Nc1ccccc1S2	none
CCc1nnc(SCC(=O)Nc2ccc(C(C)=O)cc2)nc1CC	CYP2C19 inh 74
CN(C)c1ccnc(SCc2ccccc2Cl)c1C#N	CYP2C19 inh 70
COc1ccc(S(=O)(=O)NCCSCc2ccco2)cc1C	none (no result: CYP2C19 inh, CYP2C9 inh, CYP2C9 act, CYP2C19 act)
COc1ccc(C(=O)COC(=O)C2CCCN2C(=O)C23CC4CC(CC(C4)C2)C3)cc1 (stereo not drawn)	none (no result: CYP2C19 inh, CYP2C9 inh, CYP2C9 act, CYP2C19 act)
Cc1nn(-c2ccccc2)c2c1C(c1cccs1)C(C#N)=C(N)O2 (stereo not drawn)	CYP2C9 inh 79
CCCC(=O)Nc1nnc(Sc2ccc(N(C)C)cc2)s1	CYP2C19 inh 94
CCOc1ccc2c(c1)C(C)=CC(C)(C)N2C(=O)Nc1ccccc1F	none (no result: CYP2C19 inh, CYP2C9 inh, CYP2C9 act, CYP2C19 act)
CCOC(=O)c1c(NC(=O)c2ccccc2C)sc2c1CC(C)(C)OC2	CYP2C9 inh 77
COc1cc(S(=O)(=O)N2CCCCCC2)ccc1-n1cnnn1	none
Cc1onc(-c2ccccc2Cl)c1C(=O)OCN1C(=O)c2ccccc2C1=O	CYP2C19 inh 56.1
CCCNC(=O)C(CC)NS(=O)(=O)c1ccc(OC)cc1 (stereo not drawn)	none
COc1ccccc1-n1nnnc1SCC(=O)Nc1ccccn1	none
Cc1ccc(-c2nnc(SCC(=O)Nc3ccc4c(c3)OCCO4)n2N)cc1	none
CCOC(=O)N1CCN(C(=O)CN(C2CCCCC2)S(=O)(=O)c2c(C)cc(C)cc2C)CC1	CYP2C9 inh 62.9
Cn1c(=NCC(O)COc2ccccc2)sc2ccccc21 (stereo not drawn)	CYP2C19 inh 95
CCC(C)/C(C)=N/NC(=O)C1COc2ccccc2O1 (stereo not drawn)	none (no result: CYP2C19 inh, CYP2C9 inh, CYP2C9 act, CYP2C19 act)
O=C(Cn1nc(Cc2cccnc2)c2ccccc2c1=O)NCc1ccc2c(c1)OCO2	CYP2C19 inh 56.5, CYP2C9 inh 88.6
CN(C)c1ccc(/C(=N\O)c2ccccc2)cc1	CYP2C19 inh 73
O=C(c1cnc2sccn2c1=O)N(Cc1ccccc1)c1ccccn1	CYP2C9 inh 50
CCCCNC(=O)c1ccc(CS(=O)(=O)c2ccc(OC)cc2)o1	none
CCOc1ccc(NS(=O)(=O)c2ccc(OCC)c3ncccc23)cc1	CYP2C9 inh 68
CNC(=O)C1CCC(=O)N1Cc1ccccc1Cl (stereo not drawn)	none
COc1ccc(Cc2nnc(SCC(=O)N3CCc4ccccc4C3)o2)cc1	none
O=C1CCCc2c1nn(-c1ccccc1)[n+]2[O-]	none
C=CCCCCCCCCC(=O)NN	CYP2C19 inh 100.0, CYP2C9 inh 88.9
COc1ccc(N2CCN(CC(O)c3c[nH]c4ccc(OC)cc34)CC2C)cc1 (stereo not drawn)	none
